Source: PubChem BioAssay
This is a sample that favours compounds with a hit; in the whole collection about 1.3% have one here.
hERG WT inh: blocks the wildtype human KCNH2 potassium channel | Q12809 | U2OS, BacMam KCNH2, thallium flux FluxOr; hits give low values | activity change, % at 1.84 µM | 340,000 tested, 0.37% active;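 active means maximum activity change below -70%; inconclusive means maximum activity change between -70% and -50%; inactive means maximum activity change above -50%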; further: on the % scale 0 is the no-effect control and ±100 the full control effect
Target sequence (Q12809 whole entry, looked up): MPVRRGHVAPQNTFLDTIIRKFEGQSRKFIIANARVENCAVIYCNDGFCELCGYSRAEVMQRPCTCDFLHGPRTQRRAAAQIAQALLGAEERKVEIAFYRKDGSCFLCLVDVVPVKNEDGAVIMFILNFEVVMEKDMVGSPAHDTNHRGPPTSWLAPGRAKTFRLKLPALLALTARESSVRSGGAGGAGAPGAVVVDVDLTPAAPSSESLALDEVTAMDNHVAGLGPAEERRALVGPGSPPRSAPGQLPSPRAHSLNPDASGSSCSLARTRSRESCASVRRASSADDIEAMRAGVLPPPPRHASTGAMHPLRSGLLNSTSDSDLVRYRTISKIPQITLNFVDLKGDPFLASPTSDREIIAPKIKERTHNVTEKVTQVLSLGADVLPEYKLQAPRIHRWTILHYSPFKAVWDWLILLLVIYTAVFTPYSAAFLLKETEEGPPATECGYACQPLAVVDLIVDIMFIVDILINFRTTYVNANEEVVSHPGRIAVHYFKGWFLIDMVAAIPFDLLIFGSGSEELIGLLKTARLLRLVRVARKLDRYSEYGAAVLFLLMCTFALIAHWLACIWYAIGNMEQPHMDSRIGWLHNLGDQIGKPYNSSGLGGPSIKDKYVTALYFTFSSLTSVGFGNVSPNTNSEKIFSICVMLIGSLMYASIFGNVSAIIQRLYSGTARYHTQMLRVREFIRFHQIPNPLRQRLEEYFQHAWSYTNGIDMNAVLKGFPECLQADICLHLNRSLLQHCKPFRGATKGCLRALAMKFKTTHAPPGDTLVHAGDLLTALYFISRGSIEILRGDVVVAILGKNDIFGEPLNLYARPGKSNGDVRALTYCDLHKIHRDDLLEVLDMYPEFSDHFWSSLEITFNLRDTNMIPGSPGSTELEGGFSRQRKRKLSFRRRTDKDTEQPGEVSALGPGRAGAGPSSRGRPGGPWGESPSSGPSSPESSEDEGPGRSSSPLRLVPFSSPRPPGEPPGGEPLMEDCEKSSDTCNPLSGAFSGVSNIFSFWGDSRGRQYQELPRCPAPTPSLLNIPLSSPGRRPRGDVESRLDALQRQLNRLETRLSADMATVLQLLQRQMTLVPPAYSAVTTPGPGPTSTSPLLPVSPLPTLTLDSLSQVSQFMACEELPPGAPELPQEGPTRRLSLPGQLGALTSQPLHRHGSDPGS
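U2OS cells were transduced with wild-type KCNH2 virus (2.03 x 10^8 / mL) for 4 h at room temperature, then cultured overnight at 37 C. Thallium flux was read with FluxOr dye. Rate constants were normalized to DMSO controls.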
KCNH2 3.1 inh: KCNH2 3.1 (human) potassium channel inhibition; U2OS KCNH2 3.1, thallium flux FluxOr; hits give low values; activity change, % (tested at about 1.8 µM); 340,000 tested, 0.95% active;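 active means maximum activity change below -70%; inconclusive means maximum activity change from -70% to -50%; inactive means maximum activity change above -50%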;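 further: thallium influx rate constant from kinetic fluorescence after stimulation buffer; on the % scale 0 is the no-effect control and ±100 the full control effect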
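Kinetic fluorescence (2 min after stimulation buffer) measures Tl+ influx through KCNH2 3.1 expressed by viral transduction in U2OS cells; the rate constant is normalized against DMSO controls serving as positive and negative references.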
MBNL1 CUG block: inhibitors of human MBNL1 binding to CUG repeat RNA | Q9NR56 | TR-FRET MBNL1-His/biotin-(CUG)12 binding, 665/545 ratio | Potency, µM (titrated, usually from 57.5 µM), inactives show top-dose activity change, negative = inhibition, hits mostly inhibitors | 280,000 tested, 0.036% active | AID 2675; active means well fitted inhibition curve with a large enough effect in the signal ratio, with a control signal flat, not every such curve was filed as active; inconclusive means small, poorly fitted or top-dose-only effect, or effect the other way, or a change in a side signal; inactive means no such curve, though single readings can be large or run the other way; the % refers to the signal ratio; further: potency means the concentration at half of the fitted maximal effect; on the % scale 0 is the no-effect control and ±100 the full control effect
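TR-FRET readout: Ex 340 nm, 665/545 nm emission ratio, normalized to buffer-only (basal) and MBNL1-(CUG)12 controls. Complex of MBNL1-His with Biotin-(CUG)12, compounds 92 nM–58 uM, incubated 60 min at room temperature.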
TRPV1 ag: human TRPV1 agonism; Q8NER1; TRPV1-expressing cells, Fluo-8 calcium influx, agonist mode; activation, % at 8.33 µM; 320,000 tested, 0.19% active; in the data active means activation above about 80%; inconclusive means between about 30% and that limit; further: 0% is about no effect
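Fluo-8 calcium influx in TRPV1-expressing cells, kinetic read (ex 480/em 520 nm). Compound added and read 3 min for agonist activity, followed by capsaicin at EC20 final and 2 min further read for enhancement.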
TRPV1 PAM: human TRPV1 potentiation; TRPV1-expressing cells, Fluo-8 calcium influx, capsaicin EC20 potentiation; potentiation, % at 8.33 µM; 320,000 tested, 0.02% active; in the data active means potentiation above about 80%; inconclusive means between about 30% and that limit; further: 0% is about no effect
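TRPV1-expressing cells were cultured overnight at 35.5C and loaded with Fluo-8 calcium dye for 40 to 90 min at room temperature. After a 10 s baseline, compound was added and calcium influx was read kinetically for 3 min (ex 480/em 520 nm).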
MBNL1 TRFRET: MBNL1-poly(CUG) RNA binding inhibition confirmed; 140 tested, 50% active; Potency, µM (series often up to 57.6 µM), inactives show at the highest dose activity change, negative = inhibition, actives largely listed as inhibitors; AID 493199; TR-FRET MBNL1-His / biotin-(CUG)12 binding, 60 min; shares compounds with MBNL1 CUG block
MBNL1 AlphaScrn: confirmation of MBNL1-(CUG)12 RNA binding inhibitors, orthogonal format. Potency, µM (highest dose often 57.7 µM), for the others: at the highest dose activity, negative = inhibition, most hits filed as inhibitors. AID 493205. shares compounds with MBNL1 CUG block. 140 tested, 30% active. AlphaScreen MBNL1-His / biotin-(CUG)12 binding
Menin-MLL HTRF: hit in HTRF counterscreen for MBNL1-poly(CUG) binding inhibitors; shares compounds with MBNL1 CUG block; His-Menin/biotin-MLL peptide TR-FRET counterscreen; Potency, µM (doses to about 57.6 µM), for inactives: at the highest dose activity, negative = inhibition, actives largely listed as inhibitors; 120 tested, 20% active
* = called active by the depositor; u = inconclusive; x = not tested or not shown. Unless noted, the call rests on the fitted dose curve; in most records, active means well fitted curve in the direction sought with a large enough effect; inconclusive means small, poorly fitted or top-dose-only effect, or another doubt; inactive means no such curve, though single readings can be large; an effect the other way counts as inactive or inconclusive.

SMILES | hERG WT inh | KCNH2 3.1 inh | MBNL1 CUG block | TRPV1 ag | TRPV1 PAM | MBNL1 TRFRET | MBNL1 AlphaScrn | Menin-MLL HTRF
COc1ccc(/C=C/C(=O)NCCCN2CCCCCC2)cc1 | 12.9 | -3.8 | 1.8% | 0.7 | 19.4 | x | x | x
Cc1ccc(NC(=O)CSc2ncc(S(=O)(=O)c3ccccc3)c(=O)[nH]2)cc1C | 2.3 | 0.0 | 25.1µM* | -1.4 | -1.0 | u | u | 6.1%
COc1ccc(/C=N/NC(=O)c2ccncc2)cc1CN1CCOCC1 | 18.7 | 2.5 | 8.6% | 0.1 | -24.1 | x | x | x
COC(=O)c1ccc(=O)c2nc3/c(=C/O)c(O)cc(=O)c3[nH]c12 | -10.3 | 2.8 | u | -2.2 | -1.8 | 0.259µM* | 0.291µM* | 5.2%
CCCCCCNS(=O)(=O)c1ccc(NC(=O)C2CCCO2)cc1 (configuration not stated) | -2.5 | -3.2 | -2.0% | 6.0 | -7.5 | x | x | x
